# The panel holds about 79,000 compounds, 15% with a hit somewhere; the sample as a whole holds those more often. A number with no mark means an inactive call. Activity calls are given as the source filed them. Rule as the data show it: active = growth inhibition above about 70%; inactive = the rest.
# What was measured:
# [1] = NCI Yeast Anticancer Drug Screen. Data for the rad52 strain (AID 147);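 also: 0% = growth of vehicle-treated control cultures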; details: S. cerevisiae rad52 mutant growth inhibition, stronger effect = higher value
# Summary of the method: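 DNA repair-defective yeast; compound exposure; growth scored against vehicle controls.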
# [2] = NCI Yeast Anticancer Drug Screen. Data for the wt1 strain (AID 149);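 also: 0% = growth of vehicle-treated wt1 cultures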; details: S. cerevisiae wt1 strain (SPY 50644) growth inhibition, stronger effect = higher value
# Summary of the method: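 Measured: growth of wt1 yeast under compound versus vehicle treatment, reported as inhibition.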
# [3] = NCI Yeast Anticancer Drug Screen. Data for the rad50EPP+ strain (AID 151);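 also: 0% = growth of vehicle-treated control cultures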; details: S. cerevisiae rad50 mutant strain, stronger effect = higher value
# Summary of the method: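 rad50EPP+ yeast treated with test compounds. Readout: growth vs vehicle control.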
# [4] = NCI Yeast Anticancer Drug Screen. Data for the mgt1 strain (AID 153); details: S. cerevisiae mgt1 mutant growth inhibition, stronger effect = higher value
# Summary of the method: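 Growth inhibition relative to vehicle controls was scored for the mgt1 yeast strain after compound exposure.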
# [5] = NCI Yeast Anticancer Drug Screen. Data for the rad50 strain (AID 155);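 also: 0% = growth of vehicle-only cultures of the same strain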; details: S. cerevisiae rad50 strain growth inhibition, stronger effect = higher value
# Summary of the method: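 Growth of the mutant yeast was measured after compound exposure and referenced to vehicle-treated cultures.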
# [6] = NCI Yeast Anticancer Drug Screen. Data for the mec2-1 strain (AID 157); details: S. cerevisiae mec2-1 strain, stronger effect = higher value
# Summary of the method: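 Growth inhibition is read against vehicle-treated controls after compound exposure of the mec2-1 yeast strain, which is defective in DNA damage repair or cell cycle control.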
# [7] = NCI Yeast Anticancer Drug Screen. Data for the rad14 strain (AID 159);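 also: 0% = growth of vehicle-treated control cultures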; details: S. cerevisiae rad14 strain growth inhibition, stronger effect = higher value
# Summary of the method: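 Here, inhibition of yeast growth was measured after compound exposure, using a strain with a genetic defect in DNA damage repair and vehicle-treated cultures as the reference.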
# [8] = NCI Yeast Anticancer Drug Screen. Data for the sgs1 mgt1 strain (AID 161);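 also: 0% = growth of cultures given vehicle only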; details: S. cerevisiae sgs1 mgt1 strain, stronger effect = higher value
# Summary of the method: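 Yeast cells carrying a defined DNA-repair defect were exposed to test compounds. Growth inhibition was measured relative to vehicle-treated controls.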
# [9] = NCI Yeast Anticancer Drug Screen. Data for the CLN2oe strain (AID 163);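 also: 0% = growth of vehicle-only control cultures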; details: S. cerevisiae CLN2oe strain, stronger effect = higher value
# Summary of the method: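 Compound-treated yeast; growth vs vehicle ctrl = % inhibition. Genetically altered strain (cell-cycle control).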
# [10] = NCI Yeast Anticancer Drug Screen. Data for the cln2 rad14 strain (AID 165);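 also: 0% = growth equal to vehicle treated cultures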; details: S. cerevisiae cln2 rad14 strain, stronger effect = higher value
# Summary of the method: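 Growth inhibition, relative to vehicle-treated controls, is the read-out. The test organism is a yeast strain with defined genetic alterations, cln2 rad14.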
# [11] = NCI Yeast Anticancer Drug Screen. Data for the bub3 strain (AID 167); details: S. cerevisiae bub3 mutant strain, stronger effect = higher value
# Summary of the method: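 Whole-cell yeast assay. The mutant strain was incubated with compounds, and growth inhibition was determined by comparison with vehicle-treated cells.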
# [12] = NCI Yeast Anticancer Drug Screen. Data for the wt2 strain (AID 169);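 also: 0% = growth of vehicle-treated yeast cultures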; details: S. cerevisiae wt2 strain growth inhibition, stronger effect = higher value
# Summary of the method: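 Compound exposure of yeast; growth compared with vehicle controls; inhibition reported.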
# [13] = NCI Yeast Anticancer Drug Screen. Data for the mlh1 strain (AID 171);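 also: 0% = growth of vehicle-treated control cultures of the same strain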; details: S. cerevisiae mlh1 strain growth inhibition, stronger effect = higher value
# Summary of the method: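 Compounds are applied to a genetically altered yeast strain, and its growth is compared with that of vehicle-treated cultures to give percent inhibition.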
# [14] = NCI Yeast Anticancer Drug Screen. Data for the sgs1 strain (AID 173);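 also: 0% = growth of vehicle-only control cultures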; details: S. cerevisiae sgs1 mutant, stronger effect = higher value
# Summary of the method: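 Compounds applied to genetically altered yeast; growth compared with vehicle-treated cultures to give % inhibition.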
# [15] = NCI Yeast Anticancer Drug Screen. Data for the mlh1 rad18 strain (AID 175); details: S. cerevisiae mlh1 rad18 strain growth inhibition, stronger effect = higher value
# Summary of the method: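 Cells of a genetically altered yeast strain, deficient in DNA damage repair, were treated with compound. Their growth was then compared with that of vehicle-treated cultures to give inhibition.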
# [16] = NCI Yeast Anticancer Drug Screen. Data for the rad18 strain (AID 177); details: S. cerevisiae rad18 mutant growth inhibition, stronger effect = higher value
# Summary of the method: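 Compounds are applied to a repair-deficient yeast strain, and growth is compared with that of vehicle-treated cultures to give percent inhibition.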
# [17] = at 5.0 µM (retest, dose inferred, filed as 0.5)
# [18] = at 50.0 µM (retest, dose inferred, filed as 5.0)
smiles,measurement,setting,value
COc1ccc2nc(CCc3ccccc3)ccc2c1,growth inhibition,[1]; at 1.2 µM,-18%
same,growth inhibition,[1]; at 3.7 µM,-25%
same,growth inhibition,[1]; at 11.0 µM,-14%
same,growth inhibition,[1]; at 33.0 µM,-7%
same,growth inhibition,[1]; at 100.0 µM,96% (active)
same,growth inhibition,[2]; at 1.2 µM,-5%
same,growth inhibition,[2]; at 3.7 µM,-7%
same,growth inhibition,[2]; at 11.0 µM,-1%
same,growth inhibition,[2]; at 33.0 µM,-7%
same,growth inhibition,[2]; at 100.0 µM,96% (active)
same,growth inhibition,[3]; at 1.2 µM,-7%
same,growth inhibition,[3]; at 3.7 µM,-9%
same,growth inhibition,[3]; at 11.0 µM,11%
same,growth inhibition,[3]; at 33.0 µM,26%
same,growth inhibition,[3]; at 100.0 µM,34%
same,growth inhibition,[4]; at 1.2 µM,-9%
same,growth inhibition,[4]; at 3.7 µM,-7%
same,growth inhibition,[4]; at 11.0 µM,-6%
same,growth inhibition,[4]; at 33.0 µM,-5%
same,growth inhibition,[4]; at 100.0 µM,35%
same,growth inhibition,[5]; at 1.2 µM,-20%
same,growth inhibition,[5]; at 3.7 µM,-21%
same,growth inhibition,[5]; [17],-6%
same,growth inhibition,[5]; at 11.0 µM,-27%
same,growth inhibition,[5]; at 33.0 µM,-8%
same,growth inhibition,[5]; [18],55%
same,growth inhibition,[5]; at 50.0 µM,69.3%
same,growth inhibition,[5]; at 100.0 µM,94% (active)
same,growth inhibition,[6]; at 1.2 µM,-7%
same,growth inhibition,[6]; at 3.7 µM,-5%
same,growth inhibition,[6]; [17],-7%
same,growth inhibition,[6]; at 11.0 µM,-8%
same,growth inhibition,[6]; at 33.0 µM,-11%
same,growth inhibition,[6]; [18],81% (active)
same,growth inhibition,[6]; at 50.0 µM,84.7% (active)
same,growth inhibition,[6]; at 100.0 µM,50%
same,growth inhibition,[7]; at 1.2 µM,3%
same,growth inhibition,[7]; at 3.7 µM,-8%
same,growth inhibition,[7]; at 11.0 µM,11%
same,growth inhibition,[7]; at 33.0 µM,2%
same,growth inhibition,[7]; at 100.0 µM,95% (active)
same,growth inhibition,[8]; [17],5%
same,growth inhibition,[8]; [18],87% (active)
same,growth inhibition,[8]; at 50.0 µM,84.1% (active)
same,growth inhibition,[9]; at 1.2 µM,-12%
same,growth inhibition,[9]; at 3.7 µM,-13%
same,growth inhibition,[9]; at 11.0 µM,-18%
same,growth inhibition,[9]; at 33.0 µM,-16%
same,growth inhibition,[9]; at 100.0 µM,20%
same,growth inhibition,[10]; [17],-6%
same,growth inhibition,[10]; [18],-1%
same,growth inhibition,[10]; at 50.0 µM,-7.95%
same,growth inhibition,[11]; at 1.2 µM,-6%
same,growth inhibition,[11]; at 3.7 µM,6%
same,growth inhibition,[11]; [17],14%
same,growth inhibition,[11]; at 11.0 µM,12%
same,growth inhibition,[11]; at 33.0 µM,34%
same,growth inhibition,[11]; [18],78% (active)
same,growth inhibition,[11]; at 50.0 µM,87.7% (active)
same,growth inhibition,[11]; at 100.0 µM,88% (active)
same,growth inhibition,[12]; at 1.2 µM,5%
same,growth inhibition,[12]; at 3.7 µM,4%
same,growth inhibition,[12]; at 11.0 µM,20%
same,growth inhibition,[12]; at 33.0 µM,39%
same,growth inhibition,[12]; at 100.0 µM,99% (active)
same,growth inhibition,[13]; at 1.2 µM,-15%
same,growth inhibition,[13]; at 3.7 µM,-10%
same,growth inhibition,[13]; at 11.0 µM,-12%
same,growth inhibition,[13]; at 33.0 µM,-14%
same,growth inhibition,[13]; at 100.0 µM,91% (active)
same,growth inhibition,[14]; at 1.2 µM,-24%
same,growth inhibition,[14]; at 3.7 µM,-17%
same,growth inhibition,[14]; at 11.0 µM,-3%
same,growth inhibition,[14]; at 33.0 µM,21%
same,growth inhibition,[14]; at 100.0 µM,96% (active)
same,growth inhibition,[15]; [17],-6%
same,growth inhibition,[15]; [18],70% (active)
same,growth inhibition,[15]; at 50.0 µM,30.9%
same,growth inhibition,[16]; at 1.2 µM,-11%
same,growth inhibition,[16]; at 3.7 µM,-12%
same,growth inhibition,[16]; at 11.0 µM,-13%
same,growth inhibition,[16]; at 33.0 µM,-19%
same,growth inhibition,[16]; at 100.0 µM,92% (active)
CC1CCC(C2=CSC3CCCCC3N2)CC1 (stereo unspecified),growth inhibition,[1]; at 1.2 µM,21%
same,growth inhibition,[1]; at 3.7 µM,21%
same,growth inhibition,[1]; at 11.0 µM,21%
same,growth inhibition,[1]; at 33.0 µM,37%
same,growth inhibition,[1]; at 100.0 µM,78% (active)
same,growth inhibition,[2]; at 1.2 µM,14%
same,growth inhibition,[2]; at 3.7 µM,-2%
same,growth inhibition,[2]; at 11.0 µM,3%
same,growth inhibition,[2]; at 33.0 µM,31%
same,growth inhibition,[2]; at 100.0 µM,65%
same,growth inhibition,[3]; at 1.2 µM,1%
same,growth inhibition,[3]; at 3.7 µM,-14%
same,growth inhibition,[3]; at 11.0 µM,-8%
same,growth inhibition,[3]; at 33.0 µM,14%
same,growth inhibition,[3]; at 100.0 µM,71% (active)
same,growth inhibition,[4]; at 1.2 µM,-1%
same,growth inhibition,[4]; at 3.7 µM,4%
same,growth inhibition,[4]; at 11.0 µM,9%
same,growth inhibition,[4]; at 33.0 µM,32%
same,growth inhibition,[4]; at 100.0 µM,91% (active)
same,growth inhibition,[5]; at 1.2 µM,16%
same,growth inhibition,[5]; at 3.7 µM,23%
same,growth inhibition,[5]; [17],17%
same,growth inhibition,[5]; at 11.0 µM,20%
same,growth inhibition,[5]; at 33.0 µM,37%
same,growth inhibition,[5]; [18],13%
same,growth inhibition,[5]; at 50.0 µM,43%
same,growth inhibition,[5]; at 100.0 µM,74% (active)
same,growth inhibition,[6]; at 1.2 µM,-36%
same,growth inhibition,[6]; at 3.7 µM,5%
same,growth inhibition,[6]; [17],-6%
same,growth inhibition,[6]; at 11.0 µM,3%
same,growth inhibition,[6]; at 33.0 µM,14%
same,growth inhibition,[6]; [18],71% (active)
same,growth inhibition,[6]; at 50.0 µM,56.5%
same,growth inhibition,[6]; at 100.0 µM,80% (active)
same,growth inhibition,[7]; at 1.2 µM,-20%
same,growth inhibition,[7]; at 3.7 µM,-16%
same,growth inhibition,[7]; at 11.0 µM,-11%
same,growth inhibition,[7]; at 33.0 µM,-6%
same,growth inhibition,[7]; at 100.0 µM,76% (active)
same,growth inhibition,[8]; [17],-4%
same,growth inhibition,[8]; [18],28%
same,growth inhibition,[8]; at 50.0 µM,51.1%
same,growth inhibition,[9]; at 1.2 µM,-3%
same,growth inhibition,[9]; at 3.7 µM,13%
same,growth inhibition,[9]; at 11.0 µM,0%
same,growth inhibition,[9]; at 33.0 µM,22%
same,growth inhibition,[9]; at 100.0 µM,45%
same,growth inhibition,[10]; [17],32%
same,growth inhibition,[10]; [18],42%
same,growth inhibition,[10]; at 50.0 µM,11.6%
same,growth inhibition,[11]; at 1.2 µM,5%
same,growth inhibition,[11]; at 3.7 µM,-4%
same,growth inhibition,[11]; [17],42%
same,growth inhibition,[11]; at 11.0 µM,5%
same,growth inhibition,[11]; at 33.0 µM,29%
same,growth inhibition,[11]; [18],84% (active)
same,growth inhibition,[11]; at 50.0 µM,66%
same,growth inhibition,[11]; at 100.0 µM,73% (active)
same,growth inhibition,[12]; at 1.2 µM,-8%
same,growth inhibition,[12]; at 3.7 µM,-3%
same,growth inhibition,[12]; at 11.0 µM,-4%
same,growth inhibition,[12]; at 33.0 µM,19%
same,growth inhibition,[12]; at 100.0 µM,74% (active)
same,growth inhibition,[13]; at 1.2 µM,6%
same,growth inhibition,[13]; at 3.7 µM,4%
same,growth inhibition,[13]; at 11.0 µM,11%
same,growth inhibition,[13]; at 33.0 µM,28%
same,growth inhibition,[13]; at 100.0 µM,74% (active)
same,growth inhibition,[14]; at 1.2 µM,15%
same,growth inhibition,[14]; at 3.7 µM,5%
same,growth inhibition,[14]; at 11.0 µM,14%
same,growth inhibition,[14]; at 33.0 µM,35%
same,growth inhibition,[14]; at 100.0 µM,67%
same,growth inhibition,[15]; [17],7%
same,growth inhibition,[15]; [18],85% (active)
same,growth inhibition,[15]; at 50.0 µM,38.8%
same,growth inhibition,[16]; at 1.2 µM,-5%
same,growth inhibition,[16]; at 3.7 µM,-6%
same,growth inhibition,[16]; at 11.0 µM,-6%
same,growth inhibition,[16]; at 33.0 µM,3%
same,growth inhibition,[16]; at 100.0 µM,45%

# — PubChem BioAssay (NCI)
